# In the library only some 21% were active in any assay of this set; here they are far more common.
# Shiga toxin inh: blocks Shiga toxin action in Vero cells. Vero cells, Shiga toxin protein synthesis inhibition reporter. inhibition, % at 38.7 µM. actives 9.2% (n = 290,000); in the data active = inhibition mostly above about 28%, no sharp cut-off; inactive = mostly below about 43%; note: 0% is about no effect
# Pf growth 96h: inhibits malaria parasite growth, 96 h. P. falciparum luciferase reporter growth, 96 h. Potency, µM (series often up to 28.7 µM), inactives show at the top dose activity change, negative = inhibition, actives largely listed as inhibitors. actives 6.9% (n = 320,000). AID 504834; note: potency is the fitted concentration of half-maximal effect; % is set by controls: 0 for no effect and ±100 for the full control effect
#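 Compounds incubated with erythrocytes infected by luciferase-expressing P. falciparum (2% hematocrit, 0.05% parasitemia final) for 96 hours, 37 C in 5% CO2. Growth inhibition scored as decreased luciferase luminescence.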
# Cycloheximide cs: counter-screen for Shiga toxin inhibitors: cycloheximide protein synthesis inhibition | cell reporter, cycloheximide protein synthesis inhibition counterscreen | max response, % | actives 12% (n = 300,000) | AID 2314; in the data active = max response mostly above about 13%, no sharp cut-off; inactive = mostly below about 14%; note: read at 38.3 µM for the half of the compounds with a filed dose; 0% is about no effect
# Pf growth 48h: inhibits P. falciparum growth in the first generation, 48 h; actives 5.9% (n = 310,000); Potency, µM (series often up to 28.7 µM), without a hit: at the top dose activity change, negative = inhibition, most hits filed as inhibitors; P. falciparum luciferase growth in erythrocytes, 48 h; AID 504832; note: potency is the fitted concentration of half-maximal effect; % is set by controls: 0 for no effect and ±100 for the full control effect
#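 Luminescence readout; reporter = integrated firefly luciferase in P. falciparum. RBC culture at 2% hematocrit, 0.1% parasitemia final, 37 C/5% CO2; decreased signal taken as growth inhibition.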
# The depositor's hits bear a star; i = inactive; ? = inconclusive; / = no result given; + = active, no number. Unless noted, calls come from the whole dose curve; as a rule, active = well fitted inhibition curve with a large enough effect; inconclusive = small, poorly fitted or top-dose-only effect, or another doubt; inactive = no such curve, though single readings can be large or run the other way.
SMILES,Shiga toxin inh,Pf growth 96h,Cycloheximide cs,Pf growth 48h
Cc1ccc2[nH]c(SCC(=O)N3CCOCC3)nc2c1C,98*,1%,52*,124%
Cc1ccc(C)c(NC(=O)/C(C#N)=C/c2ccc[nH]2)c1,11,0%,33*,7%
O=C(NC(=S)NCc1nc2ccccc2[nH]1)c1ccc(F)cc1,37,131%,28*,52%
Cc1cccc(N(C(=O)c2snc(C(N)=O)c2N)C(C(=O)NC2CCCC2)c2ccncc2)c1 (stereo not drawn),25,?,-5,?
CCCN1CCN(C(=O)C2CCN(c3nnc(C)c4c(C)n(-c5ccc(C)cc5)nc34)CC2)CC1,-7,?,-2,10µM*
O=C(COC(=O)c1cc2ccccc2oc1=O)Nc1cccc(S(=O)(=O)N2CCCCCC2)c1,64*,22%,27*,-6%
Cc1ccc(NC(=O)C2SC(=Nc3ccccc3)C(C(=O)Nc3ccc(Cl)cc3)=C2N)cc1 (stereo not drawn),25,?,12,?
NC(=O)CSc1nc2ccccc2c(=O)n1CCc1ccccc1,2,5.9µM*,2,11%
Cc1noc(C)c1COC(=O)c1csc2c1CCCC2,/,2%,/,-1%
Cc1ccc(N2C(=O)C3ON(c4ccccc4)C(CC(C)C)C3C2=O)cc1 (stereo not drawn),21,21%,9.3*,13%
COC(=O)c1c(NC(=O)C2COc3ccccc3O2)sc2c1CCN(Cc1ccccc1)C2 (stereo not drawn),-2,?,2,5.2µM*
C(=N/n1c2ccccc2c2ccccc21)/c1ccco1,10,/,10,22%
Cc1c(C(=O)N2CCOCC2)oc2ccc(S(=O)(=O)N3CCCCCC3)cc12,-22,?,-4,?
COCCn1c(C)cc(C(=O)CSc2ccc3ccccc3n2)c1C,50*,/,39*,84%
Cc1nn(Cc2ccc(F)cc2)c(C)c1NC(=O)c1noc2c1CCCCC2,-8,?,3,?
CCNC(=O)C1CC(=O)N(Cc2ccc(F)cc2)C(=Nc2ccc(OC)cc2)S1 (stereo not drawn),-14,?,-2,7.4µM*
O=[N+]([O-])c1cc(S(=O)(=O)N2CCCC2)ccc1OCCOc1ccccc1,/,?,/,-18%
Brc1ccc(-c2csc(N3CCOCC3)n2)cc1,136*,?,63*,i
CCOC(=O)c1ccc(NS(=O)(=O)c2cn(C)cn2)cc1,-10,-6%,-3,30%
CCOC(=O)N1CCC(Nc2ncnc3c2cnn3-c2ccccc2)CC1,18,33%,3,?
Cc1ccc(N(CC(=O)NCC2CCCO2)C(=O)CCC(=O)Nc2ccccn2)cc1C (stereo not drawn),8,?,7,2%
CCC(C)NC(=O)C1CCCN(S(=O)(=O)c2ccc(-n3cnnn3)cc2)C1 (stereo not drawn),8,/,-2,24%
O=C(NCCC(=O)N1CCN(S(=O)(=O)c2ccccc2F)CC1)Nc1ccccc1,/,?,/,-7%
C=CCNCCOCCOc1ccc(C)cc1Br,47,3%,28*,80%
COc1ccc(C(=O)Nc2nc(C)c(C)s2)cc1OC,96*,?,55*,76%
SMILES,Shiga toxin inh,Pf growth 96h,Cycloheximide cs,Pf growth 48h
Cc1cc(/C=C2\SC(=S)N(C)C2=O)c(C)n1-c1cccc(O)c1,107*,1%,59*,-31%
COc1cc2[nH]c3ccccc3c2cc1C,69*,-13%,53*,61%
Cc1ccccc1NC(=O)N1C2CCCC1CC(NC(=O)C1CC1)C2 (stereo not drawn),-7,9.3µM*,-3,0%
O=C1N=C(N2CCOCC2)SC1=C1CCCCC1,81*,?,75*,2%
Cc1cccc(NC(=O)c2cc(C)nc3ccccc23)c1,-7,2%,-4,10%
COc1ccccc1-n1cc(CN2CCN(C3CCCCC3)C(CCO)C2)cn1 (stereo not drawn),20,?,-7,1%
Cc1ccc(Cn2cnc3c(cnn3-c3ccc(F)cc3)c2=O)cc1,-16,3%,6,-11%
C#CCOCCOCCOCCNc1nc(N2CCN(C(=O)CCCCCCCCCCNC(=O)Cn3cc(C[C@@H](C)O)nn3)CC2)nc(N2CCN(C(=O)CCCCCCCCCCNC(=O)[C@H](CCCCN)n3cc(CCCC(=O)O)nn3)CC2)n1,/,?,/,5.2µM*
CCCCN1C(=O)C(=O)N(CC(=O)Nc2cc(Cl)ccc2OC)C1=O,/,?,/,24%
CC1CCN(C(=O)C2CCN(S(=O)(=O)c3cccc4nonc34)CC2)CC1,-13,0%,-2,14%
COc1ccc(C2c3c(ncn(Cc4ccco4)c3=N)Oc3ccc4ccccc4c32)cc1 (stereo not drawn),38,?,-1,?
NC(=O)COc1ccccc1C1=NO[C@@](CC(=O)O)(C(=O)Nc2ccc3c(c2)OCCO3)C1,31,5%,19*,/
CC(C)[C@H](NC(=O)OCc1ccccc1)C(=O)NC(C=O)Cc1ccccc1 (stereo partly drawn),/,3.7µM*,/,1.3µM*
Cc1ccc(NC(=O)CS(=O)c2ccccc2N)c(C)c1 (stereo not drawn),35,52%,38*,111%
Cc1cc2nn(-c3ccc(F)cc3)nc2cc1N,/,?,58*,-35%
Cc1cc(C)c2c(N)c(C(=O)Nc3ccccc3F)sc2n1,41*,46%,34*,141%
CN1CCN(CCCN2c3ccccc3Sc3ccc(Cl)cc32)CC1,-19,9.3µM*,-5,9.3µM*
CCCCCCn1c(SCC(=O)Nc2cc(C)on2)nc2ccccc2c1=O,-11,6.6µM*,2,?
Cc1ccc(N(C(C)C(=O)Nc2cc(Cl)ccc2Oc2ccccc2)S(C)(=O)=O)cc1 (stereo not drawn),7,7.4µM*,1,4.7µM*
Cc1c(Cl)cccc1NC(=O)CNC(=O)Cc1c[nH]c2ccccc12,/,?,/,-26%
COc1ccc(CCNC2=CC(=O)N(c3ccc(F)cc3)C2=O)cc1,-6,3.3µM*,6,1%
O=c1cc(-c2ccccc2)nc2n1Cc1ccccc1-2,3,4%,2,/
COc1cccc(NC(=S)N(CCC(C)C)C2CCN(C(C)=O)CC2)c1,-8,2%,2,/
N#Cc1c2c(c(NCc3ccco3)n3c1nc1ccccc13)CCC2,28,0.74µM*,-4,1µM*
Cc1noc(C)c1C(=O)Nc1ccc(F)cc1,-12,20%,2,12%
SMILES,Shiga toxin inh,Pf growth 96h,Cycloheximide cs,Pf growth 48h
CN1CCC(NCCC(c2ccc(F)cc2)c2ccc(Cl)cc2)CC1 (stereo not drawn),-8,1.9µM*,-6,1.7µM*
Cc1cc(OCC(=O)N(C)C2CCCCC2)ccc1Cl,55,?,25*,484%
O=C(CSc1nc2cccnc2n1Cc1ccccc1)NC1CCCCC1,-4,?,-3,10µM*
CC1(C)Cc2c(cnn2-c2ccc(F)cc2)C(NC(=O)CCCN2CCCCC2=O)C1 (stereo not drawn),27,13µM*,1,-25%
NC(N)=Nc1nc(C2COc3ccccc3O2)cs1 (stereo not drawn),75*,0%,37*,-54%
CCOC(=O)c1c(C)[nH]c(C(=O)OCC(=O)N2CCN(S(=O)(=O)c3ccccc3)CC2)c1C,-8,-60%,-3,/
CCOc1ccc(C(=O)NCCC(=O)N2CCC3(CC2)NCCc2[nH]cnc23)cc1OCC,11,15%,-2,1%
CC(C)OC(=O)c1ccc(COC(=O)c2cccc(-c3nnc(-c4ccccc4)o3)c2)cc1,32,?,17*,80%
O=C(CC1C(=O)NCCN1Cc1cccc(F)c1)NC1CCCCC1 (stereo not drawn),-30,23%,1,13%
COc1ccc(Nc2ccc(S(=O)(=O)N3CCCCC3)cc2[N+](=O)[O-])cc1,8,-25%,0,-15%

# Source: PubChem BioAssay (National Center for Advancing Translational Sciences (NCATS))
